Assay outcomes from PubChem BioAssay.
HP1b binding inh – blocks HP1-beta chromodomain binding to methylated histone tails. Potency, µM (titrated, usually from 114 µM), without a hit: at the top dose activity change, negative = inhibition, usual class: inhibitors. P83916. hit rate 0.56% among 390,000. AlphaScreen HP1-beta / biotin-H3K9me3 peptide binding; further: nearly all actives have a fitted effect of over 70% in size
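AlphaScreen: HP1-beta (50 nM) preformed 30 min with biotin-H3(1-18)K9me3 peptide (50 nM) in PBS pH 7.4, 0.01% Tween-20. Compound added for 30 min at RT, then streptavidin donor/nickel chelate acceptor beads (10 ug/mL) for 30 min.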
PLK1 PBD block – blocks phosphopeptide binding to human PLK1 polo-box domain. P53350. Plk1 PBD binding of FITC phosphopeptide, fluorescence polarization. Potency, µM, for the others: max response, negative = inhibition, hits mostly inhibitors. hit rate 2.8% among 360,000. AID 720504; further: series mostly up to about 57 µM; on the % scale 0 is the no-effect control and ±100 the full control effect; nearly all actives have a fitted effect of over 65% in size
BAZ2B block – blocks human BAZ2B; Q9UIF8; AlphaScreen BAZ2B-H3K14Ac peptide displacement; Potency, µM (top dose mostly 114 µM), inactives show top-dose activity change, negative = inhibition, actives largely listed as inhibitors; hit rate 4.4% among 360,000; further: on the % scale 0 is the no-effect control and ±100 the full control effect; nearly all actives have a fitted effect of over 60% in size
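Multi-concentration screen (max 110 uM) measuring displacement of acetylated histone H3 peptide from BAZ2B by AlphaScreen, using 50 nM protein, 50 nM peptide and 10 ug/mL streptavidin donor plus Ni-chelate acceptor beads.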
VDR inh – vitamin D3 receptor (human) inhibition; VDR-SRC2-3 peptide fluorescence polarization, 2 h; hit rate 0.93% among 400,000; Potency, µM, for inactives: max response, negative = inhibition, most hits filed as inhibitors; P11473; further: on the % scale 0 is the no-effect control and ±100 the full control effect
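FP read-out; VDR + SRC2-3 coactivator peptide; 23 nl compound by pintool; 2 h RT incubation; reagents held at 4 deg C, protected from light.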
JMJD2A Tudor – inhibitors of human JMJD2A Tudor domain. AID 504339. Potency, µM (top dose mostly 114 µM), without a hit: at the top dose activity change, negative = inhibition, hits mostly inhibitors. AlphaScreen JMJD2A-Tudor / H3K4me3 peptide binding. hit rate 4.4% among 390,000. O75164; further: on the % scale 0 is the no-effect control and ±100 the full control effect; nearly all actives have a fitted effect of over 50% in size
G9a inh – inhibitors of human histone lysine methyltransferase G9a. G9a H3K9 monomethylation, AlphaScreen, 2 h. hit rate 8.8% among 350,000. Potency, µM (doses to about 102 µM), inactives show at the highest dose activity, negative = inhibition, actives largely listed as inhibitors. Q96KQ7; further: on the % scale 0 is the no-effect control and ±100 the full control effect; nearly all actives have a fitted effect of over 75% in size
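Quantitative HTS format: methyltransferase activity on a biotin-tagged H3K9 peptide is measured by AlphaScreen, using a rabbit anti-monomethyl-H3K9 antibody with streptavidin donor and anti-IgG acceptor beads. Final levels are 20 nM enzyme, 500 nM peptide, 20 uM SAM; 2 h RT.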
Numbers without * were called inactive; [ ] = dose if it differs, or a comment. Only some compounds are listed: those with a hit (about 11% of all), similar ones and a draw of the others. The call rests on the fitted dose curve; in most records, active means well fitted curve in the direction sought with a large enough effect; inconclusive means small, poorly fitted or top-dose-only effect, or another doubt; inactive means no such curve, though single readings can be large; an effect the other way counts as inactive or inconclusive. Potency means the concentration at half of the fitted maximal effect.

How did Cc1cc(C)nc(SCC(=O)Nc2ccc(N3CCOCC3)c(Cl)c2)n1 do in these assays?
HP1b binding inh: 22%; PLK1 PBD block: -4%; BAZ2B block: -6%; VDR inh: -6%; JMJD2A Tudor: -18%; G9a inh: inconclusive

How did CCc1nn(CC(=O)NC(C)CCc2ccccc2)c(=O)c2cc3c(OC)cccc3n12 (stereo unspecified) do in these assays?
HP1b binding inh: 21%; BAZ2B block: 2%; VDR inh: 8%; JMJD2A Tudor: 7%; G9a inh: 26%[59 µM]

What do the screens show for `O=C(Cn1cc(C(=O)C2CC2)c2ccccc21)Nc1ccc(Br)cc1`?
HP1b binding inh: 39%; BAZ2B block: 3%; VDR inh: -10%; JMJD2A Tudor: -5%; G9a inh: 0%[59 µM]

How did CN(C)Cc1ccccc1CNC(=O)c1cccc(S(=O)(=O)Nc2ccc3c(c2)OCO3)c1 do in these assays?
PLK1 PBD block: -5%

What do the screens show for `O=C(O)CC1S/C(=N/N=C/c2ccccn2)NC1=O` (stereo unspecified)?
HP1b binding inh: 59%; PLK1 PBD block: -6%; BAZ2B block: 45µM*; VDR inh: -5%; JMJD2A Tudor: 79µM*; G9a inh: -4%

Results for CCNC(=O)C1(C)CCN(Cc2ccc(-c3ccccc3)cc2)C1 (stereo unspecified) ?
PLK1 PBD block: -14%

How did CCCCCCCC/C=C\CCCCCCCC(=O)N[C@H](CO)Cc1ccc(O)cc1 do in these assays?
VDR inh: -1%

Results for Cc1cc(C)cc(N=Cc2ccc([N+](=O)[O-])s2)c1 ?
HP1b binding inh: 45µM*; PLK1 PBD block: -5%; BAZ2B block: 25µM*; VDR inh: -15%; JMJD2A Tudor: 20µM*; G9a inh: 40µM*

What do the screens show for `C/C(=N\NS(=O)(=O)c1c(C)cc(C)cc1C)c1ccncc1`?
HP1b binding inh: 90%; PLK1 PBD block: -17%; BAZ2B block: -4%; VDR inh: -2%; JMJD2A Tudor: -4%; G9a inh: 8.9µM*

How did Cn1c(=O)c2cc(NCc3ccccc3)nnc2n(C)c1=O do in these assays?
HP1b binding inh: 36%; PLK1 PBD block: -12%; BAZ2B block: -8%; VDR inh: 0%; JMJD2A Tudor: 3%; G9a inh: 14µM*

How did CC(=O)Nc1ccc(-c2nnc(SCC(=O)Nc3ccc4c(c3)oc3ccccc34)n2C)cc1 do in these assays?
HP1b binding inh: 44%; PLK1 PBD block: -3%; BAZ2B block: 1%[57.1 µM]; VDR inh: 2%; JMJD2A Tudor: 100µM*; G9a inh: 32%[0.501 µM]

How did Cc1c(C#N)c2ccccc2n1CC(=O)N1CCCC1 do in these assays?
HP1b binding inh: inconclusive; PLK1 PBD block: 30µM*; BAZ2B block: 32%; VDR inh: inconclusive; JMJD2A Tudor: 79µM*; G9a inh: 21%[12.7 µM]

What do the screens show for `N#C/C(=N\Nc1ccc(S(=O)(=O)N2CCc3ccccc32)cc1)C(N)=S`?
HP1b binding inh: 6.3µM*; PLK1 PBD block: 27µM*; BAZ2B block: 32µM*; VDR inh: inconclusive; JMJD2A Tudor: inconclusive; G9a inh: 16µM*

Results for Cc1ccc(C)c(NC(=O)[C@@H]2CCCN2S(=O)(=O)c2ccccc2F)c1 ?
HP1b binding inh: 25%; PLK1 PBD block: -6%; BAZ2B block: 6%; VDR inh: 4%; JMJD2A Tudor: -10%; G9a inh: 15%[59 µM]

What do the screens show for `CCN1C(=O)C2C(C1=O)N1C(c3ccccc3)C3C(=O)N(CC)C(=O)C3N1C2c1ccccc1` (stereo unspecified)?
HP1b binding inh: 11%; PLK1 PBD block: -7%; BAZ2B block: 1%; VDR inh: 6%; JMJD2A Tudor: 1%; G9a inh: -2%[59 µM]

How did CCc1ccc(CNC(=O)Cc2c(C(=O)O)c(C)cn2C)cc1 do in these assays?
HP1b binding inh: 18%; BAZ2B block: -16%; VDR inh: -6%; JMJD2A Tudor: -12%; G9a inh: 7%[59 µM]

Results for COc1ccc(/C=C2\C(=O)ON=C2c2ccccc2)cc1 ?
HP1b binding inh: -7%; PLK1 PBD block: 1.5µM*; BAZ2B block: inconclusive; VDR inh: inconclusive; JMJD2A Tudor: 35µM*; G9a inh: 40µM*

Results for CN1C=CC(=C2C=CN(C)C=C2)C=C1 ?
VDR inh: -13%

How did COCCNC(=O)CN1C(=O)c2cccnc2Oc2ccc(Cl)cc21 do in these assays?
HP1b binding inh: 40%; BAZ2B block: 1%; VDR inh: 20%; JMJD2A Tudor: 9%; G9a inh: -6%[59 µM]

How did Cc1sc2nc(SCC(=O)N3CCOCC3)[nH]c(=O)c2c1-c1ccccc1 do in these assays?
HP1b binding inh: 12%; PLK1 PBD block: inconclusive; BAZ2B block: -18%; VDR inh: -3%; JMJD2A Tudor: -17%; G9a inh: 45µM*

How did CCc1ccc(N2C(=O)CC(NNc3nc4ccccc4s3)C2=O)cc1 (stereo unspecified) do in these assays?
HP1b binding inh: 21%; PLK1 PBD block: -3%; BAZ2B block: -11%; VDR inh: 9%; JMJD2A Tudor: -20%; G9a inh: 14µM*

What do the screens show for `COc1cc(N(C)C)cc(CN(C)CCc2ccc([N+](=O)[O-])cc2)c1O`?
VDR inh: 2.5µM*

Results for CC(=O)Nc1ccc(-c2cc(C(=O)O)c3c(-c4ccccc4)[nH]nc3n2)cc1 ?
HP1b binding inh: 26%; BAZ2B block: 1%; VDR inh: 1%; JMJD2A Tudor: 1%; G9a inh: 8%[59 µM]

What do the screens show for `CCOC(=O)C1CCN(C(=O)c2cccc(NS(=O)(=O)c3ccc(F)c(F)c3)c2)CC1`?
HP1b binding inh: 22%; PLK1 PBD block: -27%; BAZ2B block: -20%; VDR inh: -17%; JMJD2A Tudor: -13%; G9a inh: 50µM*

What do the screens show for `CC1CCC2(CC1)NC(=S)N(C(C)(C)C)N2` (stereo unspecified)?
HP1b binding inh: 55%; PLK1 PBD block: 6%; BAZ2B block: -13%; VDR inh: inconclusive; JMJD2A Tudor: inconclusive; G9a inh: 7.1µM*

What do the screens show for `COc1ccc(C2=NS(=O)(=O)N(C)C(C(=O)N3CCCCC3C)=C2)cc1` (stereo unspecified)?
HP1b binding inh: 21%; PLK1 PBD block: -15%; BAZ2B block: 8%; VDR inh: -18%; JMJD2A Tudor: -13%

How did CCCCOC(=O)c1ccc(Nc2nc3ccc(C(=O)c4ccccc4)cc3n3cnnc23)cc1 do in these assays?
HP1b binding inh: 43%; BAZ2B block: -3%; VDR inh: 23%; JMJD2A Tudor: -10%; G9a inh: -4%[59 µM]

How did CCOC(=O)c1cnc(SCC(=O)N2CCC(C(N)=O)CC2)nc1N do in these assays?
HP1b binding inh: 49%; PLK1 PBD block: -21%; BAZ2B block: -28%; VDR inh: 14%; JMJD2A Tudor: 3%; G9a inh: 50µM*

How did CC1=Nn2c(nnc2-c2ccccc2Cl)SC1 do in these assays?
HP1b binding inh: 50%; PLK1 PBD block: -22%; BAZ2B block: 1%; VDR inh: -7%; JMJD2A Tudor: -27%; G9a inh: 22µM*
